About 83,000 compounds went through this panel and 20% of them were active in at least one assay; those are over-represented in the sample as a whole.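 Method: cells in 96-well plates; compound added at one concentration; 48 h incubation; percent growth measured; values under 10 scored active.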 Values without a mark were called inactive. Calls of active or inactive are those of the source.

Some test systems named below: NCI-H23 lung; NCI-H226 lung; NCI-H322M lung; HOP-62 NSCLC; NCI-H460 lung; HOP-92 NSCLC; NCI-H522 lung; A549/ATCC NSCLC; COLO 205 colon; DU-145 prostate; K-562 leukemia; MALME-3M melanoma; MDA-MB-231 breast; RXF 393 renal; SF-268 CNS; SF-295 CNS; SF-539 CNS; UACC-257 melanoma; M14 melanoma; 786-0 renal.
What all share (assay): NCI-60 one-dose screen, 48 h (100 = growth as untreated, 0 = no growth, -100 = all killed)
Common to all, as to conditions: 10 µM unless noted

For the molecule `Cc1cc(=O)oc2cc(Oc3nc(-c4ccc(Cl)cc4)cn4c(-c5ccc(Cl)cc5)cnc34)ccc12`, the growth is 78.1% in the test with NCI-H23 lung; 93% in the test on NCI-H226 lung; 95.9% with NCI-H322M lung; 99.7% in the test on HOP-62 NSCLC; 93.3% in the test on NCI-H460 lung; 91% in the test on HOP-92 NSCLC. The growth is 95.8% with NCI-H522 lung; 101% in the test with A549/ATCC NSCLC; 97.5% in the test on COLO 205 colon; 69.6% in the test on DU-145 prostate; 85.1% in the test on K-562 leukemia; 43.6% in the test on MALME-3M melanoma. Further, the growth with MDA-MB-231 breast was 73.3%; in the test with RXF 393 renal, 70.5%; in the test with SF-268 CNS, 95.9%; in the test with SF-295 CNS it was 120%; in the test on SF-539 CNS, 91.8%; in the test with UACC-257 melanoma, 88.3%. Also, the growth with M14 melanoma was 64.2%.
Consider `O=C1C[C@H](Sc2nc(-c3ccc(F)cc3)cc(C(F)(F)F)n2)[C@H]2CO[C@@H]1O2`, for which the growth with NCI-H23 lung was 99.2%; in the test with NCI-H226 lung, 103%; with NCI-H322M lung, 108%; in the test on HOP-62 NSCLC it was 104%; with NCI-H460 lung, 106%; in the test on HOP-92 NSCLC it was 105%. In addition, the growth was -62.1% (active) in the test on NCI-H522 lung; 102% in the test on A549/ATCC NSCLC; 75.8% with COLO 205 colon; 89.9% in the test with DU-145 prostate; 53.3% with K-562 leukemia; 89.1% in the test with MALME-3M melanoma. Moreover, the growth in the test with MDA-MB-231 breast was 96.2%; in the test with RXF 393 renal, 96.6%; in the test on SF-268 CNS, 101%; with SF-295 CNS, 109%; in the test on SF-539 CNS, 103%; in the test with UACC-257 melanoma it was 104%. Besides, in the test on M14 melanoma, the growth is 97.8%.
In the case of `N=S(=O)(NC(=O)c1ccc(Cl)cc1Cl)c1ccc(Br)s1` (centres undefined), the growth was 102% with NCI-H23 lung; 94.5% in the test on NCI-H226 lung; 118% with NCI-H322M lung; 91% in the test on HOP-62 NSCLC; 85.8% in the test with NCI-H460 lung; 86.9% in the test with HOP-92 NSCLC. The growth is 103% in the test on NCI-H522 lung; 80.7% in the test with A549/ATCC NSCLC; 89.9% in the test on 786-0 renal; 107% in the test with COLO 205 colon; 105% in the test on DU-145 prostate; 107% in the test on K-562 leukemia. Further, the growth is 98.2% with MDA-MB-231 breast; 91.7% in the test on RXF 393 renal; 99.8% in the test with SF-268 CNS; 89.6% with SF-295 CNS; 91.7% with SF-539 CNS; 98.2% in the test on UACC-257 melanoma. For the same molecule, the growth with M14 melanoma was 99.8%.
As to `C[C@@H]1CC[C@@H]2[C@@H]1[C@H](OC(=O)/C=C/c1ccccc1)[C@]1(C3CCCCC3)C[C@@H](OC(=O)CO)[C@@]2(C)O1`, the growth in the test on NCI-H23 lung is 81.9%; in the test on NCI-H226 lung, 68.2%; with NCI-H322M lung it was 92.9%; with HOP-62 NSCLC it was 86%; with NCI-H460 lung, 68.3%; in the test on HOP-92 NSCLC, 55.3%. The growth in the test on NCI-H522 lung was 65.9%; in the test with A549/ATCC NSCLC, 53.1%; in the test on 786-0 renal, 73.2%; with COLO 205 colon, 80.6%; in the test with DU-145 prostate, 81.5%; in the test on MALME-3M melanoma, 104%. In addition, the growth with MDA-MB-231 breast was 84.7%; in the test on RXF 393 renal it was 26.9%; with SF-268 CNS, 32.1%; in the test on SF-295 CNS, 87.5%; in the test on SF-539 CNS it was 89.6%; in the test on UACC-257 melanoma it was 67.8%. Besides, the growth in the test with M14 melanoma is 89.9%.
On to `CC(C)CC(CC1=CCC2CC1C2(C)C)C1=C(O)C(C)(C)C(=O)C(C)(C)C1=O` (centres undefined), for which the growth is 5.33% (active) with NCI-H23 lung; 13.7% in the test with NCI-H226 lung; 9.97% (active) in the test with NCI-H322M lung; -4.19% (active) in the test with HOP-62 NSCLC; 4.62% (active) in the test on NCI-H460 lung; -27.4% (active) with HOP-92 NSCLC. In addition, the growth was 3.54% (active) in the test on NCI-H522 lung; 0.788% (active) with A549/ATCC NSCLC; 6.76% (active) in the test with 786-0 renal; -65.7% (active) in the test with COLO 205 colon; 33.6% in the test with DU-145 prostate; 13.9% with MALME-3M melanoma. The growth is -6.26% (active) in the test on MDA-MB-231 breast; 7.5% (active) with RXF 393 renal; 21.4% in the test with SF-268 CNS; -24.3% (active) in the test on SF-295 CNS; 17% with SF-539 CNS; -23.2% (active) with UACC-257 melanoma. Besides, the growth in the test with M14 melanoma was 20.3%.
`Oc1cccc(Nc2nccc(-c3ccc4ccccc4c3)n2)c1`: the growth with NCI-H23 lung is 33.2%; with NCI-H226 lung, 70.8%; in the test on NCI-H322M lung, 46%; with HOP-62 NSCLC it was 27.2%; in the test with NCI-H460 lung, 16.1%; in the test with HOP-92 NSCLC, 63.5%. The growth with NCI-H522 lung was 15.6%; with A549/ATCC NSCLC, 30.7%; in the test on 786-0 renal it was 30.1%; with COLO 205 colon, 84.7%; in the test on DU-145 prostate, 27.3%; with MALME-3M melanoma, 68%. Also, the growth in the test on MDA-MB-231 breast is 37.2%; with RXF 393 renal, 37.8%; with SF-268 CNS, 47.3%; with SF-295 CNS, 25.2%; in the test with SF-539 CNS, 11%; in the test on UACC-257 melanoma it was 47.3%. In the test on M14 melanoma, the growth is 8.25% (active).
Consider `COC(=O)[C@H](C(C)C)n1c(=O)c2cc(OC)c(OC)cc2c2cnc3[nH]ccc3c21`, for which the growth in the test with NCI-H23 lung was 62.1%; in the test on NCI-H226 lung it was 46.4%; with NCI-H322M lung it was 48.5%; in the test with HOP-62 NSCLC, 45.8%; in the test on NCI-H460 lung it was 41.2%; with HOP-92 NSCLC it was 13.7%. Moreover, the growth is 62.8% in the test with NCI-H522 lung; 40.7% in the test with A549/ATCC NSCLC; 52.9% in the test with 786-0 renal; 57.5% in the test on COLO 205 colon; 51.4% with DU-145 prostate; 85.1% in the test on MALME-3M melanoma. For the same molecule, the growth is 48% in the test on MDA-MB-231 breast; -0.674% (active) with RXF 393 renal; 45.6% with SF-268 CNS; 25.2% in the test on SF-295 CNS; 9.26% (active) in the test on SF-539 CNS; 78.7% in the test on UACC-257 melanoma. The growth in the test on M14 melanoma is 76.1%.
Take `C/C=C/C(N)=O`: the growth in the test with NCI-H23 lung was 96.9%; in the test with NCI-H226 lung it was 93.4%; in the test with NCI-H322M lung it was 93.4%; in the test with HOP-62 NSCLC it was 109%; in the test on NCI-H460 lung it was 102%; in the test with HOP-92 NSCLC it was 91.1%. Also, the growth in the test with NCI-H522 lung is 104%; in the test on A549/ATCC NSCLC, 106%; in the test with COLO 205 colon it was 107%; in the test with DU-145 prostate it was 106%; in the test with K-562 leukemia, 109%; with MALME-3M melanoma, 99.7%. In addition, the growth with MDA-MB-231 breast is 108%; in the test on RXF 393 renal, 108%; with SF-268 CNS it was 104%; in the test on SF-295 CNS it was 106%; in the test with SF-539 CNS, 101%; in the test on UACC-257 melanoma, 108%. For the same molecule, the growth with M14 melanoma was 95.5%.
As to `O=C1C=CC(Nc2ccccc2[N+](=O)[O-])C1Nc1ccccc1[N+](=O)[O-]` (centres undefined), the growth is 6.85% (active) in the test on NCI-H23 lung; -41.7% (active) in the test on NCI-H226 lung; 79.1% in the test with NCI-H322M lung; 90.9% with HOP-62 NSCLC; 59% with NCI-H460 lung; -56.5% (active) in the test on HOP-92 NSCLC. For the same molecule, the growth in the test on NCI-H522 lung is -90.1% (active); in the test with 786-0 renal, -76.7% (active); in the test on COLO 205 colon, -79.2% (active); in the test with DU-145 prostate it was -69.1% (active); in the test on K-562 leukemia, 5.11% (active); in the test with MALME-3M melanoma, -89.7% (active). Further, the growth is -96.4% (active) in the test on RXF 393 renal; 75.8% in the test with SF-268 CNS; 67.5% with SF-295 CNS; -93.6% (active) in the test on SF-539 CNS; 28.7% in the test with UACC-257 melanoma; -68.9% (active) with M14 melanoma.
For `CC(C)n1cc2c(N)ncnc2n1`, the growth is 103% in the test on NCI-H23 lung; 94.5% in the test with NCI-H226 lung; 86.6% with NCI-H322M lung; 96.4% in the test on HOP-62 NSCLC; 107% in the test with NCI-H460 lung; 144% in the test on HOP-92 NSCLC. In addition, the growth is 102% with A549/ATCC NSCLC; 100% in the test on 786-0 renal; 118% in the test on COLO 205 colon; 128% with DU-145 prostate; 98.5% with K-562 leukemia; 86.3% in the test on MALME-3M melanoma. The growth in the test on MDA-MB-231 breast was 109%; with RXF 393 renal it was 115%; in the test with SF-268 CNS, 106%; with SF-295 CNS it was 102%; in the test on SF-539 CNS, 105%; in the test with UACC-257 melanoma, 121%. In the test on M14 melanoma, the growth was 107%.

The values above are taken from PubChem BioAssay (NCI).
